Screens from PubChem BioAssay.
An excerpt weighted towards active compounds, which were near 2.6% of everything screened.
A549 tox: kills or reduces viability of A549 cells in Nrf2 counter-screen. A549 ARE-Fluc cells, CellTiter-Fluor viability, 18-24 h. Potency, µM (titrated, usually from 46 µM), usual class: inhibitors. hit rate 0.16% among 390,000
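A549 ARE-Fluc cells in 5% FBS OPTI-MEM, 5000 cells/well, rested 2 h then exposed to compounds in concentration-response for 18-24 h at 37 °C. Viability by CellTiter-Fluor fluorescence (Ex 405/Em 525) after 30 min; luciferase luminescence (BugLite, 15 min, RT) read afterwards.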
Nrf2 activator: activators of Nrf2 (ARE) signaling. AREc32 ARE-luciferase reporter (MCF7-derived line), luminescence, 24 h. Potency, µM (highest dose often 46.1 µM), usual class: activators. hit rate 0.31% among 410,000; note: nearly all actives have a fitted effect of over 65% in size
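ARE-driven firefly luciferase activity in AREc32 cells measured after a 24 hr compound exposure at 37 deg C, using Steady-Glo reagent and a 30 min room-temperature hold.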
CCT modulator: modulators of cytosolic chaperonin (CCT/TRiC) activity | purified chaperonin ATPase assay, HTRF ADP detection, 30 min | activity change, % (concentration not given with the values), hits read low | hit rate 0.3% among 360,000 | AID 651819; in the data active = activity change below about -30%
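First, chaperonin was dispensed at 40 nM or 20 nM final depending on batch activity. Next, compounds were pinned at 76 uM and ATP added at 10 uM. After 30 min at 37 °C, ADP detection reagents ran 30 min at ambient temperature.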
A-T KAP1 phos: potential ataxia-telangiectasia treatment; F2112 A-T fibroblasts, KAP-1 phosphorylation AlphaLISA; neocarzinostatin DNA damage 30 min before lysis; Potency, µM (doses to about 57.5 µM), actives largely listed as activators; hit rate 0.19% among 320,000; note: nearly all actives have a fitted effect of over 45% in size
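hTERT-immortalized A-T patient fibroblasts (F2112), 500 cells/well in OPTI-MEM, 1% FBS, got compounds for 60 min, then NCS for 30 min at 37C. Lysates were then assayed for phospho-KAP-1 by AlphaLISA (anti-pKAP1 donor, anti-KAP1 acceptor beads), 6 hr at 25C.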
TCR act: activates T cell receptor signaling; primary human leukocytes, anti-CD3, IL-2 HTRF, 48 h; 330,000 tested, under 10 active; Potency, µM (series often up to 9.22 µM), usual class: activators; AID 504894
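Using a-CD3 beads without co-stimulation, primary human leukocytes were exposed to compounds for 48 hr. An HTRF IL-2 kit measured the cytokine, with europium-to-d2 energy transfer producing emission at 665nm upon 320nm excitation.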
Nrf2 block: blocks Nrf2 signaling | A549 ARE-Fluc reporter, luciferase luminescence, 18-24 h | Potency, µM (doses to about 46 µM), actives largely listed as inhibitors | hit rate 2.1% among 360,000 | AID 504444; note: nearly all actives have a fitted effect of over 60% in size
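Reporter: ARE-Fluc in A549. Exposure: 18-24 h, 37 °C, 5% CO2, 5% FBS OPTI-MEM. Readouts: fluorescent cytotoxicity (CellTiter-Fluor), then luminescent Nrf2 signal after BugLite.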
Large screens that a line does not name were inactive. Unless noted, calls come from the whole dose curve; as a rule, active = well fitted curve in the direction sought with a large enough effect; inconclusive = small, poorly fitted or top-dose-only effect, or another doubt; inactive = no such curve, though single readings can be large; an effect the other way counts as inactive or inconclusive.

CN(C)C=Nc1ccccc1C1C=NNC1=O (stereo not given)	none (no result: A549 tox, Nrf2 activator, CCT modulator, TCR act, Nrf2 block)
O=C(Nc1ccc(Cl)c(C(F)(F)F)c1)[C@@H]1CC=C[C@@H]2CCN(Cc3ccc(Cl)c(Cl)c3)C(=O)[C@@H]21	Nrf2 block 12µM (no result: A-T KAP1 phos)
CC1CCCC(C)N1C(=O)Cn1cc(/C=C2/C(=O)Nc3ccccc32)c2ccccc21 (stereo not given)	A549 tox 16µM, Nrf2 block 18µM
CCOC(=O)C1CCCN(S(=O)(=O)CCNC(=O)c2cccc(OC)c2)C1 (stereo not given)	Nrf2 block 18µM
CCc1ccc(C(=O)COC(=O)C(Cc2ccccc2)NC(=O)C2CCC(C)CC2)cc1 (stereo not given)	Nrf2 block inconclusive
COc1ccc(OC)c(CC2C(=O)Nc3ccc(Br)cc32)c1 (stereo not given)	Nrf2 block 23µM (no result: CCT modulator, A-T KAP1 phos, TCR act)
CSc1ccc(CN(C)C(=O)CNC(=O)c2sc3ccccc3c2Cl)cc1	A549 tox inconclusive, Nrf2 block 10µM
O=C(CN1CCCC1)Nc1ccccc1C(=O)c1ccccc1	none
CC(C)CN(C(=O)COC(=O)c1cc(=O)[nH]c2ccccc12)c1c(N)n(Cc2ccccc2)c(=O)[nH]c1=O	CCT modulator -30.1 (no result: A-T KAP1 phos)
COc1ccc(C2CC(=O)N(CC(=O)Nc3cccc(C)c3C)c3ccccc3S2)cc1OC (stereo not given)	none (no result: CCT modulator, A-T KAP1 phos, TCR act)
CCN(C(=O)COC(=O)/C=C/c1ccc(Cl)c(Cl)c1)c1c(N)n(Cc2ccccc2)c(=O)[nH]c1=O	Nrf2 block 14.6µM (no result: A-T KAP1 phos)
CCCN(CC(=O)Nc1ccc(Cl)cc1Cl)C(=O)/C=C/c1ccco1	Nrf2 activator 11.2µM
Cc1cc(=O)n2nc(N(C)CC(=O)NCc3ccccc3C)sc2n1	none (no result: CCT modulator, A-T KAP1 phos, TCR act)
COc1ccc(C2c3ccc(O)cc3Oc3ncn(CC(C)C)c(=N)c32)cc1 (stereo not given)	A-T KAP1 phos 2.8µM
Cc1ccc(NCc2ccc(O)c3ncccc23)c(F)c1	Nrf2 block 21µM (no result: Nrf2 activator, CCT modulator, A-T KAP1 phos, TCR act)
COc1ccc(OC)c(CNn2c(-c3cccc(C)c3)nc3ccccc3c2=O)c1	Nrf2 block 18µM
CCOc1ccc(CNC(=O)Cn2c(=O)c3cccn3c3ccc(F)cc32)cc1	none (no result: CCT modulator, A-T KAP1 phos, TCR act)
COc1ccc(Nc2cc(C)nc3ncnn23)c(OC)c1	none
Cc1ccc(-n2ncc3c(N4CCCCC4)ncnc32)cc1	none (no result: CCT modulator, A-T KAP1 phos, TCR act, Nrf2 block)
O=C(OC1CCOC1=O)c1cc(-c2cccs2)nc2ccccc12 (stereo not given)	CCT modulator -74
COc1ccc(NC(=O)C(C)N2c3cccc4cccc(c34)S2(=O)=O)cc1 (stereo not given)	none (no result: Nrf2 block)
COc1cc(C=CC(=O)c2ccccc2)cc(OC)c1OC	Nrf2 activator inconclusive (no result: A549 tox, A-T KAP1 phos, TCR act, Nrf2 block)
COCCNC(=O)CN1C(=O)NC2(CCCc3cc(OC)ccc32)C1=O (stereo not given)	CCT modulator -36
O=c1cc(Cl)[nH]c(=O)n1CCNc1ncc(C(F)(F)F)cc1Cl	Nrf2 block inconclusive
O=c1cc(COc2ccccc2[N+](=O)[O-])nc2sccn12	Nrf2 activator 8.9µM
CN(C)S(=O)(=O)c1ccc(Cl)c(NC(=O)CSc2nc3c(cc2C#N)C(=O)CCC3)c1	Nrf2 block 15µM
CC(C)C[C@@H](CN1CCCC1CN1C(=S)NC[C@@H]1Cc1ccc(O)cc1)N1C[C@H](Cc2ccccc2)N(CC2CCCCCC2)C1=S (stereo not given in full)	none (no result: A-T KAP1 phos)
O=C(/C=C/c1ccc(Br)o1)Nc1nccs1	Nrf2 activator 6.3µM, Nrf2 block inconclusive
CCCCCCn1cc(CN2CC(N(C)CC)CS2(=O)=O)nn1 (stereo not given)	none (no result: A549 tox, A-T KAP1 phos, TCR act, Nrf2 block)
COc1ccc(CNC(=O)CN(C)Cc2ccc(C(C)(C)C)cc2)cc1	Nrf2 block inconclusive
Cc1ccc(Cl)cc1NC(=O)CN(C)S(=O)(=O)c1ccc2c(c1)n(C)c(=O)c(=O)n2C	none (no result: CCT modulator, A-T KAP1 phos, TCR act)
O=C(Nc1ccc(F)cc1)c1cc(S(=O)(=O)N2CCCCC2)ccc1F	none
Cc1ccc(NC(=O)c2ccc(CNS(=O)(=O)c3ccc4c(c3)C(C)(C)C(=O)N4C)cc2)cc1C	Nrf2 block 18µM (no result: CCT modulator, A-T KAP1 phos, TCR act)
COC(=O)c1ccc(Cn2c(O)c(N=NC(N)=S)c3ccccc32)o1	none
CC(=O)NCCOc1nc(N(C)C)nc(N2CCCCC2)n1	none
